About 83,000 compounds went through this panel and 20% of them were active in at least one assay; those are over-represented in the sample as a whole.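 Cells were grown in 96-well plates and exposed to the test compound at a single concentration for 48 hours; results are reported as percent growth, with values below 10 considered active.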 A number with no mark means an inactive call. The source made the active and inactive calls.
What follows are compounds tested on COLO 205 colon (assay: NCI-60 one-dose screen, 48 h (100 = growth as untreated, 0 = no growth, -100 = all killed)). Settings: 10 µM.

SMILES	growth
CN1CCN(c2ccc(C(=O)/C=C/c3cc(C(F)(F)F)ccc3Cl)cc2)CC1	-97% (active)
CCOc1ccc(/C=N/NC(=O)Cn2nc(Cc3ccccc3)c3onc(C)c3c2=O)cc1	29.2%
O=C(NO)c1ccc(-c2nc3ccc4[nH]ncc4c3c3c2CCCC3)cc1	-20.1% (active)
COc1ccc(-c2ccc(/C=N/NC(=O)c3[nH]c4ccc(Br)cc4c3-c3ccccc3)o2)cc1	63.1%
CCOC(=O)C1=C(N)N(c2ccc(C)cc2)C2=C(C(=O)CC(C)(C)C2)C1c1ccccc1OC (stereo not drawn)	134%
N#C/C(=C\c1ccc(N(c2ccccc2)c2ccccc2)cc1)C(N)=O	19.7%
NC1=NC(c2ccccc2Cl)N=C(Nc2nn[nH]n2)N1 (stereo not drawn)	116%
O=C(N/N=C/c1ccc(-c2cccc([N+](=O)[O-])c2)o1)c1[nH]c2ccc(Br)cc2c1-c1ccccc1	-65.4% (active)

Reference: PubChem BioAssay (NCI)
